From PubChem
NCOA1 inh – SRC1 coactivator transcriptional activity inhibitors, primary screen, cell-based, luminescence. inhibition, % at 3.6 µM. 360,000 compounds, 0.12% hits. Nuclear receptor coactivator 1 (Homo sapiens), Q15788. HEK293 GAL4-SRC1 luciferase reporter. AID 588354, 2011;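 active means inhibition above the campaign mean plus 3 SD, with each screening campaign given its own cutoff, cut at about 60% in these data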;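 further: 0% = DMSO treated cells and 100% = gossypol at 36 µM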
LRH-1 inv ag – LRH-1 (NR5A2) inverse agonists, primary screen, cell-based, luminescence, HEK293T, StAR-luciferase reporter; Nuclear receptor subfamily 5 group A member 2 (Homo sapiens), O00482; LRH-1 transfected, 24 h; inhibition, % at 3.6 µM; 360,000 compounds, 0.13% hits;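 active means inhibition above the mean inhibition of all tested compounds plus 3 SD, cut at about 73% in these data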;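 further: 0% = DMSO wells and 100% = reporter-only cells lacking LRH-1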
Target sequence (O00482 whole entry, looked up): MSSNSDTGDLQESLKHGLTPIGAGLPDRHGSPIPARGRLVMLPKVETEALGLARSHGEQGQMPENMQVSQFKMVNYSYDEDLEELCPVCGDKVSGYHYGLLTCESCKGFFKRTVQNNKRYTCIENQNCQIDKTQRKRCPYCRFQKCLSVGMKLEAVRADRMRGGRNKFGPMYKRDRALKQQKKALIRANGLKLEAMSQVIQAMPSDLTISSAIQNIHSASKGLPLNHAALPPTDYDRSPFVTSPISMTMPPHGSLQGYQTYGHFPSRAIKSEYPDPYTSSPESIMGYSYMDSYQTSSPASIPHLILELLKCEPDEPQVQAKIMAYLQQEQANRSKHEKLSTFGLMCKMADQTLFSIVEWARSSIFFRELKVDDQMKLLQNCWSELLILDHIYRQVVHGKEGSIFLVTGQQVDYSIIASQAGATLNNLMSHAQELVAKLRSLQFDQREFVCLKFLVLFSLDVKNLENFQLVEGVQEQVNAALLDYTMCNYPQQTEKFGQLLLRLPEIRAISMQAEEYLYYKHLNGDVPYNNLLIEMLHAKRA
NCOA2 inhibitor – inhibition of GAL4-SRC2 driven luciferase reporter, primary screen, SRC2 inhibitor project, cell-based, luminescence; Nuclear receptor coactivator 2 (Homo sapiens), Q15596; HEK293 GAL4-SRC2 luciferase reporter; 370,000 compounds, 0.17% hits; inhibition, % at 9 µM; AID 651957, 2012;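 active means inhibition above the mean inhibition of all tested compounds plus 3 SD, set per campaign, cut at about 52% in these data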;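 further: 0% = DMSO treated cells and 100% = cells given Gossypol at 36 µM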
NCOA3 inh – SRC3 coactivator transcriptional activity inhibitors, primary screen, cell-based, luminescence. Nuclear receptor coactivator 3 (Homo sapiens), Q9Y6Q9. HEK293 GAL4-SRC3 luciferase reporter. inhibition, % at 3.6 µM. 360,000 compounds, 0.17% hits. AID 588352, 2011;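 active means inhibition above a per-campaign cutoff, the mean of all compounds plus 3 SD, cut at about 60% in these data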;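 further: 0% = DMSO-treated cells and 100% = gossypol-treated cells at 36 µM; higher means less SRC3-driven luciferase light from the GAL4 reporter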
NR2F2 inh – NR2F2 transcriptional activity inhibitors, primary screen, cell-based, luciferase reporter, HEK293T, luminescence; COUP transcription factor 2 (Homo sapiens), P24468; HEK293T NGFI-A luciferase reporter; inhibition, % at 8.6 µM; 370,000 compounds, 0.7% hits;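 active means inhibition above a per-plate cutoff, mean inhibition of test wells between control levels plus 3 SD, cut at about 38% in these data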;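 further: cells cotransfected with COUP-TFII expression vector driving the NGFI-A reporter; 0% = median of COUP-TF2 test wells and 100% = reporter-only cells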
Gal4-VP16 ctr – Gal4-VP16 luciferase reporter inhibitors, counter-screen for COUP-TFII antagonist project, cell-based, luminescence, HEK293 | shares compounds with NR2F2 inh | inhibition, % at 8.5 µM | 2,500 compounds, 25% hits; in the data active means inhibition above about 13%
COUP-TFII conf – NR2F2 transcriptional activity inhibitors, confirmation, cell-based, luciferase reporter, HEK293, triplicate. inhibition, % at 8.5 µM. HEK293 NGFI-A luciferase reporter, luminescence. shares compounds with NR2F2 inh. 2,500 compounds, 45% hits;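 active means mean inhibition over three repeats above a set limit taken from the earlier primary screen, cut at about 38% in these data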;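 further: 100% = cells given the luciferase reporter alone without the COUP-TF2 vector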
Active calls of the source: *; x = not tested or not shown; ! = not active in a repeat. In the library only some 0.81% were active in any assay of this set; here they are far more common.

SMILES | NCOA1 inh | LRH-1 inv ag | NCOA2 inhibitor | NCOA3 inh | NR2F2 inh | Gal4-VP16 ctr | COUP-TFII conf
O=C(c1ccccc1F)N1CCN(S(=O)(=O)c2ccc3c(c2)OCCO3)CC1 | 11.9 | -9.3 | 39.9 | 5.4 | 42.5* | -13.4 | 13.1
O=C1/C(=C/c2ccccc2)CN(C(=O)CCN2CCOCC2)C/C1=C\c1ccccc1 | -44.8 | 52.9 | 13.3 | 12.6 | 57.0* | 34.5* | 26.1
CNC(=O)NC(=O)C(C)OC(=O)c1c2c(nc3ccccc13)/C(=C/c1cccs1)CC2 (centres undefined) | 7.0 | -26.8 | 10.8 | 9.7 | 45.7* | -36.8 | -15.0
CCC1CCCCN1C(=O)n1ncc(C(O)(c2ccccc2)c2ccccc2)n1 (centres undefined) | x | x | x | x | 49.9* | -4.2 | 42.7*!
O=C(CC1CS(=O)(=O)CC1CC(=O)Nc1ccc2c(c1)OCCO2)Nc1ccc2c(c1)OCCO2 (centres undefined) | 53.5 | 44.4 | 33.9 | 60.9 | 69.1* | -7.1 | 30.3
CC(C)CNC(=O)OCc1cn(Cc2ccccc2)nn1 | x | x | -1.5 | x | 0.5 | x | x
Clc1ccc(-n2ncc3c(NCCN4CCOCC4)ncnc32)cc1 | 42.0 | 43.2 | 37.1 | 57.9 | 55.6* | -29.1 | 48.2*
O=C(CCS(=O)(=O)c1cc2c(cc1Br)CCN2C(=O)C1CC1)N1CCN(c2ccccn2)CC1 | x | x | -16.5 | x | 17.1 | x | x
COc1cccc(NC(=S)N(Cc2cccc(Br)c2)CC2CCC(C(=O)O)CC2)c1 (centres undefined) | -9.9 | -5.5 | -1.0 | 1.9 | 39.1* | -4.5 | 6.7
Cc1cc2nc(C)n(CCCNC(=O)Nc3cccc4ccccc34)c2cc1C | -6.5 | 10.8 | 10.2 | 15.2 | 37.7* | -1.9 | 18.5
O=C(Nc1nccs1)c1ccc(S(=O)(=O)NCC2CCCCC2)cc1 | 6.3 | 41.7 | 6.5 | 28.4 | 59.9* | 8.4 | 41.4*
CC(=O)Nc1ccc(OCC(=O)Nc2ccc(Cl)c(S(=O)(=O)N3CCOCC3)c2)cc1 | 25.9 | 34.9 | 33.8 | 28.2 | 64.6* | 7.3 | 43.7*
CCc1ccccc1NC(=O)c1cc(C)nn1-c1ccccc1 | x | x | -12.1 | x | -4.9 | x | x
CCOC(=O)[C@@]12CN(C(=O)OC(C)(C)C)CC=C1N(Cc1ccc(OC)cc1)C(=O)[C@H]2CC(=O)NCc1ccccc1 | x | x | 10.8 | x | -11.9 | x | x
O=C(CSc1nnc(SCc2cccc3ccccc23)s1)Nc1ccc(S(=O)(=O)Nc2nccs2)cc1 | x | x | -2.9 | x | -0.1 | x | x
COC(=O)c1ccccc1NC1=C/C(=N\S(=O)(=O)c2cccs2)c2ccccc2C1=O | -12.6 | 9.3 | 2.5 | -16.0 | 15.6 | x | x
CC(C)(C)c1ccc(C2CC2C(=O)N/N=C\c2ccc[nH]2)cc1 (centres undefined) | 22.7 | 88.8* | -14.1 | 70.6* | 42.0* | 0.2 | 63.8*
COC(=O)c1cc(C)oc1C | x | x | -20.5 | x | -10.9 | x | x
COc1ccc(Cn2c(/C=C/c3ccccc3)nc3ccccc32)cc1 | -109.6 | -104.0 | -55.0 | -86.4 | -56.2 | x | x
O=C(CSc1nc2ccccc2o1)NN=C/C=C/c1ccccc1 | x | x | -44.1 | x | -20.6 | x | x
O=C(O)c1ccccc1C(=O)Nc1ccc(Oc2cccc3ccccc23)cc1 | 55.6 | 61.9 | 89.2* | 70.6* | 100.0* | 45.7* | 34.3
O=C(OCCC12CC3CC(CC(C3)C1)C2)c1ccc(NCc2cc(O)ccc2O)cc1 | 55.9 | 51.6 | 94.0* | 74.1* | 89.8* | 78.2* | 101.0*
CCN(Cc1ccccc1)C(=O)CCCN1C(=O)COc2ccc(C)cc21 | x | x | 20.5 | x | -4.8 | x | x
CC1CCCN(c2nc(NCc3ccco3)nc(N)c2[N+](=O)[O-])C1 (centres undefined) | 18.2 | 12.4 | 1.5 | 17.4 | 41.2* | 1.0 | 4.1
CN(Cc1cccc(Cl)c1Cl)C(=O)c1cccc(S(=O)(=O)N2CCN(Cc3ccccc3)CC2)c1 | -2.8 | 30.7 | 11.3 | 0.7 | 41.9* | -3.4 | 26.2
SMILES | NCOA1 inh | LRH-1 inv ag | NCOA2 inhibitor | NCOA3 inh | NR2F2 inh | Gal4-VP16 ctr | COUP-TFII conf
O=C(COc1ccccc1)Nc1nc(-c2ccc(S(=O)(=O)N3CCOCC3)cc2)cs1 | 8.0 | 16.5 | 21.0 | -5.8 | 15.1 | x | x
COc1ccc(C(=O)C2CCN(C(=S)NCCc3ccc(OC)c(OC)c3)CC2)cc1 | 10.6 | 0.8 | -11.1 | 21.4 | 44.0* | 8.0 | 17.8
N#Cc1c(NC(=O)CCCC(=O)O)sc2c1CCCCC2 | -66.1 | -27.4 | 61.2* | -13.3 | 46.3* | 16.7* | 1.2
CC(C)CNC(=O)OCc1cn(Cc2ccc(F)c(F)c2)nn1 | x | x | -10.3 | x | -14.6 | x | x
Cc1ccc(NC(=O)C2CCCN2S(=O)(=O)c2cccnc2)c(C)c1 (centres undefined) | x | x | 6.1 | x | 17.8 | x | x
CCOC(=O)N1CCN(C(=O)C(C)N(c2ccc(Oc3ccccc3)cc2)S(C)(=O)=O)CC1 (centres undefined) | 3.2 | 9.2 | -10.5 | 3.7 | 1.4 | x | x
COc1ccc(Cn2ccc3ccc(-c4ccc5ccn(C(=O)c6ccc(C)cc6)c5c4)cc32)cc1 | x | x | -15.9 | x | 3.9 | x | x
CN(CCOc1ccc(Cl)cc1)C(=O)c1cccc(S(=O)(=O)N2CCN(c3ccc(F)cc3)CC2)c1 | 23.9 | 42.1 | x | 33.5 | x | x | x
O=C(NCCc1ccccc1Cl)[C@@H]1CCCN1C(=O)[C@@H](NC(=O)N1CCOCC1)c1ccccc1 | x | x | 18.9 | x | 13.9 | x | x
Cc1cc2c(NCCc3ccccc3)ncnc2s1 | -26.5 | -52.8 | 7.2 | -41.3 | 50.0* | -132.7 | 28.6
CCCOc1ccc(/C=N/NC(=S)Nc2ccccc2[N+](=O)[O-])c(O)c1 | x | x | 52.5* | x | 72.8* | 73.0* | 82.6*
COc1ccc(S[C@]2(C(=O)N3CCN(c4ncccn4)CC3)CC(=O)N(C(=O)Nc3ccc(C)c(Cl)c3)[C@@H]2c2ccc(OC)cc2)cc1 | x | x | -0.5 | x | 8.1 | x | x
Cn1c(=O)c2cc(NC(=O)CCc3ccccc3)ccc2n1Cc1cccc(C(F)(F)F)c1 | -12.5 | -2.6 | -4.9 | 0.7 | 9.8 | x | x
Cc1sc2ncnc(N3CCN(c4ncccn4)CC3)c2c1C | -2.9 | 0.8 | 6.3 | 10.9 | -4.2 | x | x
COC(=O)[C@]12C[C@H](CC(=O)NCC3CCCCC3)C(=O)N(CCC3=CCCCC3)C1=C[C@H](C(C)C)O[C@@H]2C1CC1 | x | x | 5.7 | x | -4.2 | x | x
COc1ccc(-c2csc(NC(=O)c3ccccc3F)n2)cc1 | 8.0 | -19.5 | -9.7 | -29.9 | 8.8 | x | x
